In PubChem BioAssay (NCATS):
Records with an inconclusive call do not appear. Calls of active or inactive are those of the source. Unless noted, calls come from the whole dose curve; as a rule, active = well fitted curve in the direction sought with a large enough effect; inconclusive = small, poorly fitted or top-dose-only effect, or another doubt; inactive = no such curve, though single readings can be large; an effect the other way counts as inactive or inconclusive.

How the values were obtained:
[1] = Cell Viability - BJ (AID 421; calls by dose curve;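 note: potency is the fitted concentration of half-maximal effect; cells exposed to compound for 40 hours at 37 °C before readout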); settings: BJ fibroblast viability, qHTS
How it was run: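 Cytotoxicity in human BJ foreskin fibroblasts is scored as loss of cellular ATP after a 40-hour exposure, measured by luciferase luminescence. Controls are DMSO and 100 uM tamoxifen.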

[2] = Cell Viability - Jurkat (AID 426;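 active = dose-dependent loss of cell ATP signal giving a full or clear fitted curve, ranked by lower potency value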;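 note: potency is the fitted concentration of half-maximal effect; cells exposed to compound for 40 hours at 37 °C before ATP read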); settings: qHTS
How it was run: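 Cytotoxicity taken as drop in cellular ATP (CellTiter-Glo luminescence, 20 min room temperature) after 40 hr, 37C treatment of 5000 Jurkat Clone E6-1 cells per well; concentration-response fitted with Hill equation for AC50.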

[3] = Cell Viability - Hek293 (AID 427;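 active = compounds whose dose-response curve shows a full or clear partial loss of cell viability, called from curve shape rather than a numeric limit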;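 note: potency is the fitted concentration of half-maximal effect; cells exposed to compound for 40 hours at 37 °C before reading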); settings: qHTS
How it was run: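 qHTS, human embryonic kidney (adenovirus-transformed) cells; 40 hr cpd, 37 °C; CellTiter-Glo ATP luminescence. Norm: DMSO = 0, 100 uM tamoxifen = 100% inhibition. Hill-fit AC50.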

[4] = Cell Viability - HepG2 (AID 433; calls by dose curve;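 note: potency is the fitted concentration of half-maximal effect; potency for ATP loss meaning cytotoxicity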); settings: qHTS
How it was run: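 Read-out is luciferase-based quantitation of cellular ATP as a measure of viable HepG2 cells after 40 h treatment at 37 °C. Signal decrease is scaled between DMSO-only and 100 uM tamoxifen controls, with AC50 fitted by the Hill equation.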

[5] = Cell Viability - MRC5 (AID 434; calls by dose curve;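 note: potency is the fitted concentration of half-maximal effect; cells exposed to compound for 40 hours at 37 °C; potency reflects cytotoxicity seen as loss of intracellular ATP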); settings: MRC5 lung fibroblast viability, qHTS
How it was run: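 ATP luminescence read-out (CellTiter-Glo, 20 min RT) after 40 hr, 37 °C compound exposure of 1500 MRC5 cells/well. Data normalized to DMSO (basal) and 100 uM tamoxifen (100% inhibition); AC50 from standard Hill equation.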

[6] = Cell Viability - SK-N-SH (AID 435; calls by dose curve; note: potency is the fitted concentration of half-maximal effect); settings: SK-N-SH neuroblastoma cell viability qHTS
How it was run: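 Luminescent ATP signal served as the viability read-out after 40 hours of compound treatment of human neuroblastoma SK-N-SH cells. Concentration-response data, scaled between DMSO and 100 uM tamoxifen, gave AC50 values by standard Hill modeling.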

[7] = Cell Viability - N2a (AID 540); settings: N2a mouse neuroblastoma cell viability; activity change, negative = cytotoxicity: at 92.2 µM (top of the series);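 note: plate controls were DMSO alone for no effect and tamoxifen control for full effect; nearly all actives have a fitted effect of over 45% in size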
How it was run: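 CellTiter-Glo ATP luminescence, read 20 min after reagent at room temperature, reported viability following 40 h compound treatment at 37 °C. N2a mouse neuroblastoma cells seeded 1500/well; Hill equation gave AC50.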

[8] = Cell Viability - HUV-EC-C (AID 542); note: % is set by controls: 0 for no effect and ±100 for the full control effect; nearly all actives have a fitted effect of over 35% in size
How it was run: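 CellTiter-Glo luminescence measured ATP loss in HUV-EC-C cells (1000/well) after 40 hr compound exposure at 37 °C, in complete culture medium. Concentration-response data were Hill-fitted to give AC50.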

[9] = Cell Viability - H-4-II-E (AID 543); note: % is set by controls: 0 for no effect and ±100 for the full control effect; nearly all actives have a fitted effect of over 35% in size
How it was run: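 CellTiter-Glo luminescence (intracellular ATP) measured after 40 h compound exposure at 37 °C in H-4-II-E rat hepatoma cells seeded at 1500/well. Values are AC50s fitted with the standard Hill equation.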

[10] = Cell Viability - SH-SY5Y (AID 544); note: nearly all actives have a fitted effect of over 55% in size
How it was run: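 Cytotoxicity measured via ATP-dependent luciferase luminescence (CellTiter-Glo) following 40 h, 37 °C exposure of 1500 SH-SY5Y cells per well. Concentration-response data were fitted with the standard Hill equation to give AC50.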

[11] = Cell Viability - Renal Proximal Tubule (AID 545); settings: renal proximal tubule cells viability, primary cells of rat origin; at 91.7 µM (top of the series); note: nearly all actives have a fitted effect of over 40% in size
How it was run: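 Luminescent ATP signal (CellTiter-Glo) served as the viability read-out after 40 hr compound exposure of freshly isolated rat proximal tubule cells at 37 °C. Concentration-dependent ATP loss was fitted with the Hill equation to give AC50.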

[12] = Cell Viability - Mesenchymal (AID 546); settings: mesenchymal cells viability, qHTS; activity change, negative = cytotoxicity: at 91.7 µM (top of the series);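 note: cells exposed to compound for 40 hours before reading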
How it was run: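 Human renal mesenchymal cells (glomerulus-derived), 1000 cells/well, 5 hr 37 °C pre-incubation; compound 40 hr, 37 °C; CellTiter-Glo, 20 min RT; luminescence; AC50 via Hill equation.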

[13] = Cellular Toxicity (caspase-3) HepG2 (AID 654);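 note: cells exposed to compound for 16 hours before reading; 0% = DMSO alone and 100% = caspase signal from 100 µM tamoxifen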
How it was run: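 Caspase 3/7 activation is measured as a luminescence increase (aminoluciferin substrate) after 16 h compound exposure of human hepatocarcinoma HepG2 cells. AC50 values are Hill fits, scaled between DMSO baseline and 100 uM tamoxifen stimulation.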

[14] = Cellular Toxicity (caspase-3) Jurkat (AID 655); settings: Jurkat caspase-3 activation, luminescence, DMSO = 0%, tamoxifen = 100%; at 92.2 µM (top of the series);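 note: cells exposed to compound for 16 h at 37 °C before reading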
How it was run: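 5000 Jurkat cells/well; compound 16 hr, 37 °C; Caspase-Glo 3/7 added, 20 min RT; luminescence read. Norm: DMSO = 0%, tamoxifen 100 uM = 100%. AC50, Hill model.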

[15] = Cellular Toxicity (caspase-3) HUV-EC-C (AID 656)
How it was run: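 qHTS; HUV-EC-C, 1000 cells/well; 5 hr settle, 16 hr cmpd, 37°C; Caspase-Glo 3/7, 20 min RT; luminescence. Norm: DMSO = 0%, tamoxifen 100 uM = 100%. Hill-fit AC50.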

[16] = Cellular Toxicity (caspase-3) SHSY5Y (AID 657);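 note: cells exposed to compound for 16 hours at 37 °C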
How it was run: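 qHTS, SH-SY5Y, 1500 cells/well, 5 h pre-incubation 37 °C; compound 16 h 37 °C; Caspase-Glo 3/7 1 h RT; luminescence. Norm.: DMSO = 0, 10 uM staurosporine = 100%. Hill fit → AC50.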

[17] = Cellular Toxicity (caspase-3) MRC-5 (AID 659);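 note: 0% = DMSO basal and 100% = 10 µM staurosporine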
How it was run: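 MRC-5 fibroblasts, 1500/well; 16 h cpd, 37 °C; Caspase-Glo 3/7, 1 h RT; lumi read. Norm: DMSO = 0%, 10 uM staurosporine = 100%. Hill-fit AC50 from qHTS conc-response.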

[18] = Cellular Toxicity (caspase-3) Mesangial (AID 660);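 note: combined caspase 3 and 7 activity read by Caspase-Glo luminescence; cells exposed to compound for 16 h before the caspase read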
How it was run: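 Caspase 3/7 activation measured by Caspase-Glo 3/7 luminescence (20 min, room temperature) following 16 h exposure of mesangial cells (1000/well); AC50 from Hill-equation fit, normalized to DMSO and 100 uM tamoxifen.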

[19] = Cellular Toxicity (caspase-3) SK-N-SH (AID 661);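 note: cells exposed to compound for 16 hours; 0% = DMSO basal and 100% = 10 µM staurosporine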
How it was run: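 Caspase 3/7 activation was read by luminogenic substrate cleavage after 16 hour treatment of SK-N-SH cells. Signal was scaled between DMSO and 10 uM staurosporine, and concentration-response data were fitted with the Hill equation for AC50.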

[20] = Cellular Toxicity (caspase-3) H-4-II-E (AID 663); settings: Potency: caspase-3 activation;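 note: cells exposed to compound for 16 hr before readout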
How it was run: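 H-4-II-E rat hepatoma, 1500 cells/well, 5 hr settle at 37 °C; compound 16 hr, 37 °C, complete medium; Caspase-Glo 3/7, 20 min RT; luminescence. DMSO = 0%, 100 uM tamoxifen = 100%; Hill-equation AC50.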

[21] = Cellular Toxicity (caspase-3) Hek293 (AID 664);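 note: cells exposed to compound for 16 h at 37 °C before readout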
How it was run: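 Concentration-response qHTS: caspase 3/7 activation measured by luminescent aminoluciferin substrate cleavage after 16 h compound exposure of Hek 293 cells. AC50 from Hill equation, with DMSO as basal and 100 uM tamoxifen as 100%.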

[22] = Cellular Toxicity (caspase-3) N2a (AID 665);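 note: compound exposure lasted 16 h at 37 °C before readout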
How it was run: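 Caspase-3/7 activation measured as luminescence from Caspase-Glo reagent (1 h, room temperature) after 16 h compound exposure of mouse N2a cells. AC50 values from Hill-equation concentration-response, scaled between DMSO and 10 uM staurosporine.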

[23] = Cellular Toxicity (caspase-3) NIH 3T3 (AID 666);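 note: caspase signal read after 16 h compound exposure; 0% = DMSO basal and 100% = 100 µM tamoxifen stimulation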
How it was run: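 Caspase-Glo 3/7 luminescence reported caspase activation in 1000 NIH 3T3 cells/well after 16 h compound exposure at 37 C. DMSO set basal and 100 uM tamoxifen set 100% stimulation; concentration-response modeled with the Hill equation for AC50.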

[24] = Cellular Toxicity (caspase-3) Renal Proximal Tubule (AID 667);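 note: cells exposed to compound for 16 hours at 37 °C before detection; 0% = DMSO basal and 100% = 10 µM staurosporine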
How it was run: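 AC50 derived by standard Hill fit of concentration-response data, normalized between DMSO basal and 10 uM staurosporine as 100% stimulation. Cells: primary rat kidney proximal tubule, 16 h treatment at 37 °C.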

CCCCCCCCCCCCCC(=O)O
inactive: Potency [1] > 92 µM | Potency [2] > 92 µM | Potency [3] > 92 µM | Potency [4] > 92 µM | Potency [5] > 92 µM | Potency [6] > 92 µM | activity change, negative = cytotoxicity [7] -4.4% | outcome [8] | Potency [9] | Potency [10] | activity change, negative = cytotoxicity [11] -23% | activity change, negative = cytotoxicity [12] 1.41% | outcome [13] | caspase-3 activation [14] -2.86% | outcome [15] | outcome [16] | outcome [17] | outcome [18] | outcome [19] | Potency [20] | outcome [21] | outcome [22] | outcome [23] | outcome [24]
